Screening results as filed in PubChem BioAssay.
The list is not random: actives were taken first. Their share in the collection is about 3%.
USP1-UAF1 inh = inhibitors of human USP1/UAF1 deubiquitinase. O94782. recombinant USP1/UAF1, Ub-Rhodamine cleavage fluorescence. Potency, µM (titrated, usually from 57.1 µM), for the others: top-dose activity change, negative = inhibition, actives largely listed as inhibitors. actives 0.23% (n = 390,000). AID 743255; also: % is scaled to controls: 0 for no effect and ±100 for the full control effect; nearly all actives have a fitted effect of over 60% in size
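Step one: compound is pinned into 1nM USP1/UAF1 in HEPES pH 7.8 buffer with TCEP. Step two: 15 min room-temperature incubation. Step three: Ub-Rho (150nM final) starts cleavage, tracked by fluorescence over six one-minute reads.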
KAT2A inh = inhibitors of human GCN5L2 histone acetyltransferase. Q92830. GCN5L2 HAT assay, ThioGlo1 CoA-SH fluorescence. Potency, µM (top dose mostly 58.9 µM), without a hit: at the top dose activity change, negative = inhibition, usual class: inhibitors. actives 0.21% (n = 390,000). AID 504327; also: % is scaled to controls: 0 for no effect and ±100 for the full control effect
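Fluorescence readout, Ex340nm/Em540nm: ThioGlo1 (50uM final) reacts with free CoA thiol released as 20nM GCN5L2 acetylates H3(1-25) peptide (75uM) using acetyl-CoA (70uM). Compound and enzyme sat 15 min beforehand; 20 min room-temperature reaction.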
VDR inhibitor = inhibitors of human vitamin D receptor | P11473 | VDR-SRC2-3 peptide fluorescence polarization, 2 h | Potency, µM, inactives show max response, negative = inhibition, hits mostly inhibitors | actives 0.93% (n = 400,000) | AID 504847; also: % is scaled to controls: 0 for no effect and ±100 for the full control effect
Target sequence (P11473 whole entry, looked up): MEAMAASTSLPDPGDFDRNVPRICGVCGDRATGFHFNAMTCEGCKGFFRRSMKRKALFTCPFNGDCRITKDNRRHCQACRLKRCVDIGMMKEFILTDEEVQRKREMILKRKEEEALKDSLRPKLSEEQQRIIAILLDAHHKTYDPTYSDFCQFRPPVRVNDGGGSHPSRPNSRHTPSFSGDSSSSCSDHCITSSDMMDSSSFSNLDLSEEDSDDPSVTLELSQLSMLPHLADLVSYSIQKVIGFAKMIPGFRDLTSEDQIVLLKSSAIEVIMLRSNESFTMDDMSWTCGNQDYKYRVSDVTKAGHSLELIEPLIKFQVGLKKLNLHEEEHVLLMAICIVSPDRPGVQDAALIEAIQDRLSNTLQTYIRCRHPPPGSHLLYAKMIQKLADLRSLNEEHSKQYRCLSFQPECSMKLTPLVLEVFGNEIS
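The screen uses fluorescence polarization to detect compounds that interfere with recruitment of the SRC2-3 coactivator peptide to VDR; plates are read after 2 h at room temperature.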
PLK1 PBD block = inhibitors of human PLK1 polo-box domain binding | Plk1 PBD binding of FITC phosphopeptide, fluorescence polarization | Potency, µM, for the others: max response, negative = inhibition, usual class: inhibitors | actives 2.8% (n = 360,000); also: series mostly up to about 57 µM; % is scaled to controls: 0 for no effect and ±100 for the full control effect; nearly all actives have a fitted effect of over 65% in size
TSG101-PTAP inh = blocks PTAP/TSG101 interaction to inhibit HIV-1 budding. Potency, µM (highest dose often 115 µM), for the others: top-dose activity change, negative = inhibition, most hits filed as inhibitors. Q99816. Fluorescence polarization, FITC-PTAP peptide / Tsg101 binding. 340,000 tested, under 10 active; active = well fitted inhibition curve with a large enough effect in the main read-out, with a control signal flat, not every such curve was filed as active; inconclusive = small, poorly fitted or top-dose-only effect, or effect the other way, or a change in a side signal; inactive = no such curve, though single readings can be large or run the other way; also: % of control where 0% means no effect
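Tsg101 binding domain (10 uM final) was mixed with compound and a FITC-labeled PTAP peptide (50 nM final) in HEPES pH 7.5 buffer with NaCl, Tween 20, EDTA and TCEP; fluorescence polarization was read after 20 min at r.t.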
Numbers without * were called inactive; ? = inconclusive; nt = no result given. Unless noted, calls follow the shape of the dose curve; as a rule, active = well fitted curve in the direction sought with a large enough effect; inconclusive = small, poorly fitted or top-dose-only effect, or another doubt; inactive = no such curve, though single readings can be large; an effect the other way counts as inactive or inconclusive. Potency is read from the fitted curve at half-maximal effect.

SMILES	USP1-UAF1 inh	KAT2A inh	VDR inhibitor	PLK1 PBD block	TSG101-PTAP inh
Cc1cc(C)c2c(=O)n(CC(=O)NCCCN3CCN(c4ccccc4F)CC3)sc2n1	-21.6%	?	15.8µM*	2.12µM*	-1.6%
CN(C)/C=N/NC(=O)c1ccccc1	-11.2%	-2.2%	8.7%	-8.4%	-0.2%
Cc1ccc(C)c(NC(=O)CCC(=O)NNS(=O)(=O)c2ccc(Cl)cc2)c1	-21.0%	1.5%	-6.9%	?	0.7%
COc1ccc(/C=C(/NC(=O)c2ccccc2)C(=O)NC2CCS(=O)(=O)C2)cc1 (stereo unspecified)	-7.0%	1.4%	?	15µM*	-2.7%
Cc1cccc(/C=C/C(=O)c2ccc(NC3=NCCCS3)cc2)c1	-21.1%	-12.7%	20µM*	-14.6%	-8.8%
CC1C(=O)N(Cc2cn(CCC3OCCCO3)nn2)CCS(=O)(=O)N1Cc1ccc(-c2ccc(F)nc2)cc1 (stereo unspecified)	-23.9%	nt	nt	-11.3%	nt
Cc1c(Cl)cccc1NC(=O)C(C)n1nnc2sc3c(c2c1=O)CCCC3 (stereo unspecified)	-15.6%	-6.1%	11.2%	nt	nt
C#CCOc1c(Cl)cc(/C=C2/C(=O)ON=C2C)cc1OC	-6.5%	0.3%	?	4.74µM*	-3.1%
COc1ccc(OC)c(CCNC(=O)c2c(C)nn(-c3ccc(F)cc3)c2-n2cccc2)c1	-34.3%	-4.2%	7.9%	nt	nt
O=C(CCN1CCC(c2ccccc2)C1)c1ccc2c(c1)OCCO2 (stereo unspecified)	16.4%	-9.2%	14.1µM*	5.97µM*	-1.4%
COc1ccccc1NC(=O)CSc1nc(-c2ccc(C(C)(C)C)cc2)c(C#N)c(=O)[nH]1	?	?	2.7%	nt	nt
CCN(CC)CCNC(=O)c1cn(CC)c2ccc(S(=O)(=O)N3CCc4ccccc4C3)cc2c1=O	?	1.2%	-17.2%	26.7µM*	-3.3%
O=C(O)c1cc(NC(=S)NC(=O)C(c2ccccc2)c2ccccc2)ccc1Cl	-22.5%	2.8%	-0.6%	67µM*	-3.1%
Cc1cc(C)c(/C=C(\C#N)C(N)=S)c(C)c1	-26.6%	0.6%	-25.1%	-6.2%	-0.1%
COc1ccccc1-c1nc(NCc2ccccc2)c2ccccc2n1	nt	-7.5%	6.1%	nt	nt
COc1ccc(-c2ccc(CCC(=O)O)n2NC(=O)c2ccc(O)cc2)cc1	-17.7%	?	6.8%	-3.0%	4.9%
CCOc1cc(/C=C2\SC(=O)N(CC(=O)Nc3ccccc3F)C2=O)cc([N+](=O)[O-])c1O	-12.9%	3.1%	?	23.8µM*	-2.8%
CNc1cc2c(Nc3cccc(Br)c3)ncnc2cn1	nt	0.3%	1.6%	nt	nt
Cc1cc(NS(=O)(=O)c2ccc(NC(=O)c3cc(-c4cccnc4)nc4ccc(Cl)cc34)cc2)no1	-0.2%	-8.8%	10.2%	?	-6.6%
Cc1cc(=O)n2c(C(=O)Nc3ccc(Br)cc3)c(C(=O)Nc3ccccc3)sc2n1	-9.4%	-1.3%	4.0%	nt	nt
O=C(c1ccncc1)N1CCC2(CC1)CCN(c1cccc(-c3ccccc3)c1)CC2	nt	-6.7%	?	nt	nt
CCCCCCc1cc2cc(-c3nnc(-c4ccccc4OC)o3)c(=O)oc2cc1O	14.1µM*	-6.8%	-0.4%	-26.5%	?
c1ccc(-c2nnc(-c3ccccc3)nn2)cc1	-7.9%	2.5%	17.6%	4.5%	-3.0%
COc1ccccc1-c1cnc(C(O)c2ccc(C(C)(C)C)cc2)[nH]1 (stereo unspecified)	nt	nt	nt	-15.1%	nt
O=C1C=C(N2CCOCC2)c2cccc3cccc1c23	-22.5%	nt	nt	-28.7%	nt
SMILES	USP1-UAF1 inh	KAT2A inh	VDR inhibitor	PLK1 PBD block	TSG101-PTAP inh
CCn1c(C)nc2cc(C(=O)N/N=C/c3ccc(O)c(O)c3O)ccc21	-6.5%	?	-21.6%	8.44µM*	-2.1%
CCS(=O)(=O)N1CC(=O)N(c2cc(C)ccc2C)C(C)(C(=O)NC2CCCCC2)C1 (stereo unspecified)	-2.7%	-3.5%	11.3%	nt	nt
O=C(Nc1ccc(Nc2ccccc2)cc1)C(Cl)Cl	-26.6%	-3.7%	4.8%	-8.7%	-2.2%
C/C(=N\NC(=O)c1cccc(S(=O)(=O)Nc2ccccc2Cl)c1)c1ccc(-n2ccnc2)cc1	-1.2%	0.3%	1.4%	-13.4%	-5.2%
CCn1nc(NC(=O)c2ccncc2)c2cc3cc(C)ccc3nc21	-15.0%	-11.7%	-18.5%	3.77µM*	-3.6%
O=C(O)c1ccccc1-c1ccc(/C=C2\SC(=O)N(c3ccccc3)C2=O)o1	-15.9%	-0.1%	-7.1%	-12.5%	-4.7%
Cc1onc(-c2c(F)cccc2Cl)c1C(=O)Nc1sc2c(c1C(N)=O)CCC2	-11.1%	-6.6%	14.2%	-5.7%	0.6%
